Assay outcomes as filed in PubChem.
APOBEC3A inh = inhibitors of human APOBEC3A DNA deaminase; AID 493011; P31941; recombinant A3A, FAM/TAMRA ssDNA deamination fluorescence; 0.41% of 330,000 active; inhibition, % at 20 µM;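 active means at least 40% inhibition at 20 µM here, with at most 30% in a related deaminase screen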
MLLE-PAM2 inh = blocks PAM2 peptide binding to the PABP1 MLLE domain; P11940; GST-MLLE / FITC-PAM2 fluorescence polarization; inhibition, % at 20 µM; 0.36% of 360,000 active; in the data active means inhibition above about 35%, passing the limit was not always enough
Target sequence (P11940 whole entry, looked up, the tested form may be a part): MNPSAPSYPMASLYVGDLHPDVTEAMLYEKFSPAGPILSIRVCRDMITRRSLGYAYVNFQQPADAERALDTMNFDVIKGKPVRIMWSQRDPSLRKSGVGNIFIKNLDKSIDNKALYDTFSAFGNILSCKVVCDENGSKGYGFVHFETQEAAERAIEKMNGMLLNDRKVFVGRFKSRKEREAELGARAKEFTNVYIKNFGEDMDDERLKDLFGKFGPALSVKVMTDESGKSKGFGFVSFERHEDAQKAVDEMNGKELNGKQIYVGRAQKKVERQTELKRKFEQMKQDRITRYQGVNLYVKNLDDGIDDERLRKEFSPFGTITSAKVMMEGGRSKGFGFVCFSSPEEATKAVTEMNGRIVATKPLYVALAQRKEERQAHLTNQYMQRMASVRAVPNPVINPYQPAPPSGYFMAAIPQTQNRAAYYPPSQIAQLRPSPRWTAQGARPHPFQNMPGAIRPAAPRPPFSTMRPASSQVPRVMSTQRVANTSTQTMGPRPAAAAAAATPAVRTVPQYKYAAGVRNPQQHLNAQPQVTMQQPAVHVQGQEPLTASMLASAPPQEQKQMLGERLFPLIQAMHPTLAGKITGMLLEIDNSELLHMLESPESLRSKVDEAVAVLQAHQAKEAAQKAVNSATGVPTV
PHOSPHO1 inh = inhibitors of human PHOSPHO1 phosphatase | inhibition, % at 13.3 µM | recombinant PHOSPHO1, absorbance phosphatase assay | 1.1% of 290,000 active | Q8TCT1; in the data active means inhibition above about 60%
APOBEC3G inh = inhibitors of human APOBEC3G DNA deaminase; recombinant A3G, ssDNA deamination FAM/TAMRA fluorescence; inhibition, % at 20 µM; 0.28% of 330,000 active;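 active means inhibition of at least 40% at 20 µM, with no more than 30% in the related APOBEC3A deaminase screen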
PABP polyA inh = blocks human PABP binding to poly(A) RNA; fluorescence polarization; calls only at 35 µM; 1% of 290,000 active;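 further: calls also rest on retests at 20 µM and on dose response follow-up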
eIF4H FP inh = inhibitors of RNA binding by human eIF4H. AID 2012. Q15056. 0.94% of 290,000 active. inhibition, % at 35 µM. eIF4H fluorescence polarization binding assay;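 further: calls also rest on retests at 20 µM and on dose response follow-up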
APOBEC3A confirm = confirmation of human APOBEC3A DNA deaminase inhibitors | shares compounds with APOBEC3A inh | recombinant A3A, ssDNA deaminase UDG fluorescence assay | inhibition, % at 20 µM | 63% of 1,400 active | AID 493151;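 active means inhibition reaching a set limit, 80% of the first screen's cutoff, at 20 µM in any replicate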
UDG ctr A3A = counter-screen for APOBEC3A inhibitors: UDG. shares compounds with APOBEC3A inh. UDG counterscreen, FAM/TAMRA uracil oligo fluorescence. inhibition, % at 20 µM. 1,000 tested, under 10 active. AID 504714
A number is an active result; 0 = inactive; ? = inconclusive; - = no result given; + = active, no number. Sampled rows, rich in hits. Any-hit rate of the full collection: about 2.6%. Unless noted, how the calls were made is not given here.

SMILES	APOBEC3A inh	MLLE-PAM2 inh	PHOSPHO1 inh	APOBEC3G inh	PABP polyA inh	eIF4H FP inh	APOBEC3A confirm	UDG ctr A3A
Cc1cc(C)cc(OCC(=O)N2N=C(C(F)(F)F)CC2(O)C(C)(C)C)c1 (centres undefined)	56.5	0	0	0	0	0	47.6	0
COc1ccc(C2/C=C\CC(NC(=O)OCC3c4ccccc4-c4ccccc43)CC(=O)N2Cc2ccccc2F)cc1 (centres undefined)	0	0	-	0	-	-	-	-
Oc1c(Br)cc(Br)cc1/C=N/c1nccs1	0	0	-	0	-	-	-	-
O=C(O)COc1ccc2c(c1)O/C(=C\c1cccs1)C2=O	0	0	0	0	0	0	-	-
O=C(O)c1cc(Cl)c2c(c1)OCO2	43	0	0	0	0	0	0	-
CCCCn1c(SCC(=O)N2CCCC2)nnc1-c1ccccc1	0	0	0	0	0	0	-	-
COc1cc(Cl)c(C)cc1NC(=O)CSc1sc2c(O)cc(=O)[nH]c2c1C#N	69.4	0	0	0	+	70.6	18.2	0
CCN1CCN(c2nc3ccccn3c(=O)c2C=O)CC1	0	0	0	0	0	0	-	-
CCN1CCN(c2ccc(S(=O)(=O)N3CCCCC3)cc2NC(=O)c2sccc2C)CC1	69.4	0	-	0	-	-	64.2	0
CCOC(=O)c1c(N)sc(-c2ccccc2)c1C	0	0	0	0	0	0	-	-
C[n+]1c(/C=C/c2ccc3c(c2)OCO3)ccc2ccccc21	86	0	0	0	0	0	87	0
Cc1ccc(OCCCN(C)C)c(Br)c1	0	0	0	0	0	0	-	-
Cc1ccc(CSc2nc3c(c(=O)[nH]c(=O)n3C)n2CCC(C)C)cc1	0	0	0	0	0	0	-	-
Cc1cc(C(=O)NC(C)CCC(C)C)c2ccccc2n1 (centres undefined)	46	0	0	0	0	0	0	-
CC(C)COC(=O)N1CCCC1C(=O)Nc1nccs1 (centres undefined)	53.9	0	0	0	0	0	0	-
OCCNC1=NCCN1	56	0	0	0	0	0	76	0
O=C1C2C(C(=O)N1/N=C/c1cc([N+](=O)[O-])c(O)cc1O)C1C=CC2C12CC2 (centres undefined)	78	0	0	0	0	0	74	0
COC/C=C/C1=CC2=CC(=O)C(C)(OC(=O)c3ccco3)C(=O)C2=CO1 (centres undefined)	57.9	-	0	0	?	?	60.3	-
COc1ccc2c(c1)c(=O)oc1cc(OCC(=O)N3CCc4ccccc4C3)ccc12	44.6	0	0	0	0	0	71.0	0
CC(C)Oc1ccc(OCCSc2nc3ccccc3n2CC(=O)O)cc1	70	0	0	0	-	-	0	-
CC1CCN(C(=O)COC(=O)c2cc(Cl)c3c(c2)OCO3)CC1	0	0	-	0	-	-	-	-
O=C(CSc1ncnc2nc[nH]c12)Nc1ccccc1C(F)(F)F	57	0	79	0	0	0	39	0
N/C(=N\NC(=O)c1cccs1)c1cc2cc(Cl)ccc2oc1=O	0	0	0	0	0	0	-	-
CCCC1=[N+](CC)CCn2c(C)ccc21	60.5	0	0	0	0	0	75.8	0
CCN(C(=O)COC(=O)c1ccc2c(c1)OCO2)c1ccc(F)cc1	0	0	-	0	-	-	-	-
SMILES	APOBEC3A inh	MLLE-PAM2 inh	PHOSPHO1 inh	APOBEC3G inh	PABP polyA inh	eIF4H FP inh	APOBEC3A confirm	UDG ctr A3A
CSCCC(NC(=O)c1cc(CC(C)C)oc1C)C(=O)O (centres undefined)	0	0	0	0	0	0	-	-
CCN1CCN(c2ccc(S(=O)(=O)N3CCOCC3)cc2NC(=O)/C=C/c2ccc([N+](=O)[O-])cc2)CC1	43	0	-	0	-	-	48	0
CCN1CCN(c2ccc(S(=O)(=O)N3CCOCC3)cc2NC(=O)c2ccc(C(F)(F)F)cc2)CC1	60	0	-	0	-	-	0	-
O=C(c1ccc(S(=O)(=O)N2CCCCC2)cc1)N1CCN=C1SCc1cccnc1	50.3	0	0	0	0	0	0	0
O=c1[nH]cnc(CN2CCCCC2)c1O	-	0	-	-	-	-	-	-
CCn1c(/C=C/N(C)c2ccccc2)[n+](CC)c2ccc(Cl)cc21	41.7	0	0	0	0	0	64.3	0
COc1ccc(-n2ncc3c(=O)n(CC(C)=O)cnc32)cc1	42.8	0	-	0	0	0	0	0
O=C(Nc1ccccc1Cl)Nc1ccnn1C1CCN(C(=O)C2CCOC2)CC1 (centres undefined)	-	0	-	-	-	-	-	-
CCOC(=O)C1CCCN(CC(=O)Nc2cc(C)cc(C)c2)C1 (centres undefined)	60	0	0	0	0	0	0	-
CCOc1ccc(NC(=S)NC(=O)/C=C/c2ccco2)cc1	0	0	0	0	0	0	-	-
CN1CCN(S(=O)(=O)c2cccc(C(=O)Nc3cc(Cl)ccc3N3CCOCC3)c2)CC1	51	0	-	0	-	-	31	0
Cc1cccc(N(C)S(=O)(=O)c2c(C)noc2C)c1	0	0	0	0	0	0	-	-
CC(c1ccccc1)C1OCC(C[N+]2(C)CCCCC2)O1 (centres undefined)	68	0	0	0	0	0	66	0
COc1ccccc1CN1C(=NC(=O)C2CCCCC2)SC2CS(=O)(=O)CC21 (centres undefined)	0	0	0	0	0	0	-	-
CC(C)NC(=O)N(C)C[C@@H]1OCc2cnnn2CCCC(=O)N([C@H](C)CO)C[C@H]1C	-	0	-	-	-	-	-	-
COc1ccc2c(c1)c(=O)oc1cc(OCC(=O)N3CCC(C)CC3)ccc12	54.1	0	0	0	0	0	49.1	0
CC1(C(=O)NS(=O)(=O)c2ccccc2)CCN1C(=O)c1ccccc1CCc1ccccc1 (centres undefined)	-	0	-	-	-	-	-	-
CN(C)S(=O)(=O)c1ccc(N2CCCC2)c(C(=O)Nc2ccc(F)cc2F)c1	40.7	0	-	0	-	-	0	-
O=C(Cc1ccc(S(=O)(=O)N2CCOCC2)s1)Nc1nc2c(s1)CCCC2	77.6	0	93.6	0	+	59.5	73.0	0
N#CCC(=O)N/N=C/c1cn(Cc2cccc3ccccc23)c2ccccc12	0	0	0	0	0	0	-	-
CN(C)Cc1c(C(=O)N/N=C/c2ccncc2)nnn1-c1nonc1N	48.0	0	0	0	0	0	0	0
N#CCC(=O)N/N=C/c1cn(Cc2ccccc2C#N)c2ccccc12	56.3	0	0	0	0	0	71.9	0
COc1ccc(C)c2sc(=NC(=O)c3ccccc3)n(C)c12	0	0	0	0	0	0	-	-
CCN1C(=NCc2cc(OC)c(OC)c(OC)c2)N[C@@H](c2ccccc2)[C@H](C(=O)OC)[C@H]1C	75	-	0	0	-	-	47	-
CCc1noc(C)c1C(=O)Nc1cc(S(=O)(=O)N2CCOCC2)ccc1N1CCN(CC)CC1	48	0	-	0	-	-	60	0
